According to PubChem BioAssay:
A number with no mark means an inactive call. For some assays here: Measured potencies and affinities stand elsewhere. Activity calls are given as the source filed them. Unless noted, the rule behind the calls is not given here.

Tests used:
[1] = antimalarial activity against Dd2 strain (AID 2302;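 active = growth inhibition above 50% at the single 2 µM test dose, taken to imply half-maximal potency below 2 µM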;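 note: 0% = DMSO untreated growth and 100% = chloroquine plus artemisinin killed control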); conditions: P. falciparum Dd2 in RBCs, LDH growth readout, 72 h; at 2 µM; stronger effect = higher value
[2] = human hepatoma cell viability loss – ATP luminescence, cytotoxicity control for P. falciparum antimalarial project, primary screen (AID 2303;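 active = inhibition above 50%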;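 note: 0% = DMSO wells and 100% = digitonin-killed cells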); conditions: HepG2 viability, 24-48 h, at 10 µM, stronger effect = higher value
[3] = biological target: L-lactate dehydrogenase (Plasmodium falciparum (isolate CDC / Honduras)) (UniProt Q27743); assay: PfLDH activity inhibition – cell lysate, 3D7 strain, counter-screen for P. falciparum growth inhibition project (AID 2304);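 note: 0% = vehicle and 100% = reference inhibitor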; conditions: P. falciparum 3D7 crude extract, LDH APAD/NBT absorbance; at 2 µM; stronger effect = higher value
Chain of L-lactate dehydrogenase (Plasmodium falciparum (isolate CDC / Honduras)) (Q27743 whole entry, looked up): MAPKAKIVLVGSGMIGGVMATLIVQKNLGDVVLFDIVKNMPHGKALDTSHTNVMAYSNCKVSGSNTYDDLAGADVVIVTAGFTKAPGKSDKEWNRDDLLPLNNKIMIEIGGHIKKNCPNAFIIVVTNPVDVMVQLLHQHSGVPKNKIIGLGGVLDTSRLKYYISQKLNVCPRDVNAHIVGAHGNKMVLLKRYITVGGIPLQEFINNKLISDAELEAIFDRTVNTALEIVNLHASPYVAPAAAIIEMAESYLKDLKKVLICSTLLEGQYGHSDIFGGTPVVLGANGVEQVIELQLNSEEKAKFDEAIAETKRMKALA

[4] = inhibition of 3D7 malaria parasite growth – strain 3D7 (AID 2306);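 note: 0% = DMSO wells and 100% = chloroquine plus artemisinin control wells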; conditions: P. falciparum 3D7 erythrocytic growth, LDH absorbance, 72 h; at 2 µM; stronger effect = higher value
[5] = biological target: Calcium-dependent protein kinase 1 (Plasmodium falciparum (isolate 3D7)) (UniProt P62344); assay: PfCDPK1 kinase inhibitors, biochemical, TCAMS library (AID 1159585; cut-off not given, nearly all actives have IC50 up to about 0.98 µM;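 note: inhibitors leave more ATP so luminescence rises with inhibition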); conditions: recombinant PfCDPK1, Kinase-Glo ATP depletion luminescence
Chain of Calcium-dependent protein kinase 1 (Plasmodium falciparum (isolate 3D7)) (P62344 whole entry, looked up): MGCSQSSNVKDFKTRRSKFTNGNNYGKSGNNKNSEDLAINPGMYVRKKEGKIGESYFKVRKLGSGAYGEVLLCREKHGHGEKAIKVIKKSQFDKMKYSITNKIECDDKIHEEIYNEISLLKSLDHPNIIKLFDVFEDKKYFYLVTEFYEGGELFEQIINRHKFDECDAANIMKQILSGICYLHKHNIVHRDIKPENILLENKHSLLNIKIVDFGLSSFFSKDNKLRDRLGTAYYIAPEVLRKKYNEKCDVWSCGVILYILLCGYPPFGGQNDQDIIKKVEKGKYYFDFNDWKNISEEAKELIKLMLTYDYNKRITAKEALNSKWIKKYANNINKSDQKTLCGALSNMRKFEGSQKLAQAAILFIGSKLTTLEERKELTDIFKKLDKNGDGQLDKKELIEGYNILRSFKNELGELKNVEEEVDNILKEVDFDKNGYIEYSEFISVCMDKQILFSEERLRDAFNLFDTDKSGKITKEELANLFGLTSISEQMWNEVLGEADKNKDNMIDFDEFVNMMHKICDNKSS

[6] = biological target: Plasmodium falciparum protein kinase 6 (PK6, PF3D7_1337100) (UniProt Q8IDW1); assay: PfPK6 kinase inhibitors, biochemical, TCAMS library (AID 1159586); conditions: recombinant PfPK6, Kinase-Glo ATP depletion luminescence
Chain of Plasmodium falciparum protein kinase 6 (PK6, PF3D7_1337100) (Q8IDW1 1-305): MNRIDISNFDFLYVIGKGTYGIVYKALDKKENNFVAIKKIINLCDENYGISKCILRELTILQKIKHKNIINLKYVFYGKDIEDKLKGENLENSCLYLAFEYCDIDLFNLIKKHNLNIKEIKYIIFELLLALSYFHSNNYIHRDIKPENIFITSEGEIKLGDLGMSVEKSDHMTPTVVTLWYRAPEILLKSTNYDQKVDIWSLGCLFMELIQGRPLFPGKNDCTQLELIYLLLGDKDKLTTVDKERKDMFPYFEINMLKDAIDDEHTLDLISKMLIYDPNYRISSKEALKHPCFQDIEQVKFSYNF

[7] = biological target: Protein kinase 7 (PK7), Plasmodium falciparum 3D7 (PF3D7_0213400) (UniProt Q7YTF7); assay: inhibition of Plasmodium PK7 catalytic activity – biochemical, TCAMS antimalarial set, Kinase-Glo luminescence (AID 1159587); conditions: recombinant PfPK7, Kinase-Glo ATP depletion luminescence
Chain of Protein kinase 7 (PK7), Plasmodium falciparum 3D7 (PF3D7_0213400) (Q7YTF7 1-343): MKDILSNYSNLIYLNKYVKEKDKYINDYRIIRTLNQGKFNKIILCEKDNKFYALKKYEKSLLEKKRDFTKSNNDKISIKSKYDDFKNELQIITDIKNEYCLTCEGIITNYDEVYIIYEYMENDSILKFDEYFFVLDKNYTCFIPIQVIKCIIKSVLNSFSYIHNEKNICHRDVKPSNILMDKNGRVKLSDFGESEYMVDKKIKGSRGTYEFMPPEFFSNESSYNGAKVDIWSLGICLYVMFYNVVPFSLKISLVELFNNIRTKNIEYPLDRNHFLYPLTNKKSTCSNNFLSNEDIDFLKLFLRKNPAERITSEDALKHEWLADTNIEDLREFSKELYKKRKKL

[8] = biological target: Calcium-dependent protein kinase 4 (Plasmodium falciparum (isolate 3D7)) (UniProt Q8IBS5); assay: PfCDPK4 kinase inhibitors, biochemical, TCAMS library (AID 1159588; cut-off not given, nearly all actives have IC50 up to about 0.91 µM); conditions: recombinant PfCDPK4, Kinase-Glo ATP depletion luminescence
Chain of Calcium-dependent protein kinase 4 (Plasmodium falciparum (isolate 3D7)) (Q8IBS5 whole entry, looked up): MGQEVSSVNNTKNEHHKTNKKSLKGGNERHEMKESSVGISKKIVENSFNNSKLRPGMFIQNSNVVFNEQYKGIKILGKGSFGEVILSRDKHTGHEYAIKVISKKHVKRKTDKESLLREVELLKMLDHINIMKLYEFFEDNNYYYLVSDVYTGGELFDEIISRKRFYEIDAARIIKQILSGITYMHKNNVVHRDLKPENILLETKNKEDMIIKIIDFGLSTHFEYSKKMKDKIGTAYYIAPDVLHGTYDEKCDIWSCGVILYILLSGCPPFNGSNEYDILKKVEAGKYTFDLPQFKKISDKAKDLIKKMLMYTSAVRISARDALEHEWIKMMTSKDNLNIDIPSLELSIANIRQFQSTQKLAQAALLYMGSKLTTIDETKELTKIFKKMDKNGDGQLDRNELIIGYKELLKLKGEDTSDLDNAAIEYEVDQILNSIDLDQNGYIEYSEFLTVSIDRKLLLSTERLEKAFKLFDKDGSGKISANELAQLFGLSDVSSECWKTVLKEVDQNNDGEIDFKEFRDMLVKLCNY

SMILES	growth inhibition [1]	inhibition [2]	inhibition [3]	growth inhibition [4]	outcome [5]	outcome [6]	outcome [7]	outcome [8]
OCC1CCN(Cc2ccc(-c3cccc(-c4nc5ccccc5[nH]4)c3)cc2)CC1	6%	21%	-1%	101% (active)	inactive	inactive	inactive	inactive
CCCCCN1CCN(Cc2cccc(NC(=O)c3ccc(Cl)c(Cl)c3)c2)CC1	33%	24%	3%	90% (active)	inactive	inactive	inactive	inactive
CC(C)(C)S[C@H]1S[C@H](SC(C)(C)C)[C@@H](OC(=O)c2ccccc2)C(OC(=O)c2ccccc2)[C@H]1OC(=O)c1ccccc1 (stereo not given in full)	45%	-2%	5%	95% (active)	inactive	inactive	inactive	inactive
CC1(C)N=C(N)N=C(N)N1OCCCOc1cc(Cl)ccc1Cl	96% (active)	64% (active)	-1%	96% (active)	inactive	inactive	inactive	inactive
CN(C)CCN(C)Cc1ccc(-c2cccc(-c3nc4ccccc4[nH]3)c2)cc1	78% (active)	46%	-1%	101% (active)	inactive	inactive	inactive	inactive
COc1ccc(CNC2CCN(C)CC2)cc1-c1ccc(S(=O)(=O)NCCc2ccccn2)cc1	17%	13%	-5%	93% (active)	inactive	inactive	inactive	inactive
CCc1cc(N2CCN(c3ccccc3F)CC2)nc(SCc2ccc(C(=O)NC3CC3)o2)n1	94% (active)	9%	1%	90% (active)	inactive	inactive	inactive	inactive
CC(C)CCNC(=O)C1Cc2c([nH]c3ccc(Br)cc23)C2(CCN(Cc3ccccc3)CC2)N1 (stereo not given)	68% (active)	100% (active)	-3%	96% (active)	inactive	inactive	inactive	inactive
N#Cc1ccc(N2CCN(Cc3cccc(-c4ccc(-c5nc6ccccc6[nH]5)cc4)c3)CC2)nc1	40%	45%	-1%	89% (active)	inactive	inactive	inactive	inactive
O=C(COc1ccccc1Cl)N1CCc2cc3nccc(N4CCN5CCC[C@H]5C4)c3cc21	99% (active)	4%	-1%	91% (active)	inactive	inactive	inactive	inactive
OC(CNCCCCCCNCC(O)c1ccc(Cl)c(Cl)c1)c1ccc(Cl)c(Cl)c1 (stereo not given)	17%	99% (active)	-5%	90% (active)	inactive	inactive	inactive	inactive
CCCc1c(C(=O)OCC)c2cc(O)ccc2n1-c1ccc(OC)cc1	99% (active)	-2%	0%	100% (active)	inactive	inactive	inactive	inactive
O=C(Nc1ccc(OCc2ccccc2)cc1)c1nc2ccccc2nc1Cl	95% (active)	48%	3%	96% (active)	inactive	inactive	inactive	inactive
Cc1noc(C)c1-c1cccc(CNCc2cccc(-c3ccc(-c4nc5ccc(C(F)(F)F)cc5[nH]4)s3)c2)c1	95% (active)	23%	0%	100% (active)	inactive	inactive	inactive	inactive
CCCCN1C(=O)[C@H]2CC(=O)CC(C3CCCCC3)[C@H]2C1=O (stereo not given in full)	1%	-1%	-5%	97% (active)	inactive	inactive	inactive	inactive
COc1ccccc1Cc1c(C)nc2nc(N)nc(N)c2c1C	2%	69% (active)	-3%	96% (active)	inactive	inactive	inactive	inactive
Cc1ccc2[nH]c3c(c2c1)CC(C(=O)NCCC(C)C)NC31CCN(Cc2ccccc2)CC1 (stereo not given)	50% (active)	15%	6%	95% (active)	inactive	inactive	inactive	inactive
CCCCc1ccc(-c2ccc(-c3c(C)[nH]c(C)c(Br)c3=O)cn2)cc1	96% (active)	-7%	1%	98% (active)	inactive	inactive	inactive	inactive
O=[N+]([O-])c1ccc2nccnc2c1	0%	-2%	-1%	97% (active)	inactive	inactive	inactive	inactive
CC(C)CCCC(C)NC[C@@H](O)[C@H](Cc1ccccc1)NC(=O)c1cc(N2CCCC2=O)cc(N(c2ccccc2)S(C)(=O)=O)c1 (stereo not given in full)	97% (active)	17%	-5%	99% (active)	inactive	inactive	inactive	inactive

SMILES	growth inhibition [1]	inhibition [2]	inhibition [3]	growth inhibition [4]	outcome [5]	outcome [6]	outcome [7]	outcome [8]
COc1ccccc1OCCN(CC(O)COc1cccc2[nH]c3ccccc3c12)CC(O)COc1cccc2[nH]c3ccccc3c12 (stereo not given)	96% (active)	16%	-8%	97% (active)	inactive	inactive	inactive	inactive
Cc1ccc(-n2[nH]c(C)c(N=Nc3cccc(-c4cccc(NC(=O)OC(C)(C)C)c4)c3O)c2=O)cc1C	21%	39%	-4%	94% (active)	inactive	inactive	inactive	inactive
COc1ccc(NC(=O)CCNc2cc(C)nc(NCc3ccccc3C)n2)cc1	61% (active)	7%	-1%	94% (active)	inactive	inactive	inactive	inactive
CC(C)C1=NCc2ccc([N+](=O)[O-])cc2C(=O)N1	-1%	6%	4%	98% (active)	inactive	inactive	inactive	inactive
Cc1cc2nc(-c3cc(-c4cccc(NS(C)(=O)=O)c4)cnc3N)[nH]c2cc1C	32%	43%	-2%	102% (active)	inactive	inactive	inactive	inactive
CCn1c(-c2nonc2N)nc2cnc(Oc3cccc(NC(=O)c4ccc(OCCN5CCCC5)cc4)c3)cc21	1%	25%	2%	92% (active)	inactive	inactive	inactive	inactive
CC1CCc2c(C(=O)Nc3c(F)cc(F)cc3Br)csc2C1 (stereo not given)	59% (active)	-1%	3%	96% (active)	inactive	inactive	inactive	inactive
O=C(NCC1CCN(Cc2cccc(C(F)(F)F)c2)C1)c1cc(-c2cccc(Cl)c2)cs1 (stereo not given)	14%	15%	-5%	93% (active)	inactive	inactive	inactive	inactive
O=C(NCCCCN1CCC(c2ccc([N+](=O)[O-])cc2)CC1)c1ccc(NC(=O)c2ccc(Cl)cc2)cc1	55% (active)	15%	2%	100% (active)	inactive	inactive	inactive	inactive
COc1cccc(C(=O)OC2=C3CCC(=O)C3(C)CCC2=O)c1 (stereo not given)	9%	37%	2%	93% (active)	inactive	inactive	inactive	inactive
Cc1cccc2[nH]c(-c3cccc(-c4cccc(CNCc5ccccc5)c4)c3)nc12	56% (active)	3%	-1%	101% (active)	inactive	inactive	inactive	inactive
COc1cc2nc(NCc3nc4ccccc4[nH]3)nc(N)c2cc1OC	10%	3%	-2%	97% (active)	inactive	inactive	inactive	inactive
CCOC(=O)CNC(=O)N(CCN(Cc1ccccc1)C(=O)NCC(=O)OCC)Cc1ccccc1	-1%	9%	5%	98% (active)	inactive	inactive	inactive	inactive
CC1CCCCC1N(C)C1CCN(CCCNC(=O)C=Cc2ccc(Cl)cc2Cl)CC1 (stereo not given)	59% (active)	53% (active)	4%	101% (active)	inactive	inactive	inactive	inactive
O=C(Nc1ccccc1)N(Cc1ccccc1-c1cccc(CNCCc2ccccc2)c1)C1CCN(Cc2ccccc2)CC1	59% (active)	95% (active)	4%	100% (active)	inactive	inactive	inactive	inactive
O=C(Cc1cnc[nH]1)Nc1cccc(-c2ccc(-c3nc4ccc(F)cc4[nH]3)s2)c1	94% (active)	4%	-12%	101% (active)	inactive	inactive	inactive	inactive
CCN(CCCN1CCCCC1)c1cc(C)nc(Nc2cc(C(F)(F)F)ccc2C)n1	41%	35%	-2%	96% (active)	inactive	inactive	inactive	inactive
COc1ccc(CC(Cc2ccc(OC)cc2)NCC(O)c2cccc(Cl)c2)cc1 (stereo not given)	98% (active)	11%	-4%	100% (active)	inactive	inactive	inactive	inactive
CCNc1cc(C(=O)N[C@@H](Cc2ccccc2)[C@H](O)CNC2(CC(C)C)CC2)cc(N2CCCCS2(=O)=O)c1	29%	-3%	-5%	87% (active)	inactive	inactive	inactive	inactive
O=C(NCCCCN1CCC(c2ccc3c(c2OCCO)CCCC3)CC1)c1ccc(-c2ccc(C(F)(F)F)cc2)cc1	38%	100% (active)	6%	98% (active)	inactive	inactive	inactive	inactive
